Measurements as given in PubChem BioAssay.
Active and inactive are the calls of the source.

Legend:
[1] = test system: PRMT1 (protein arginine N-methyltransferase 1); experiment: small molecules binding arginine methyltransferase PRMT1 – biochemical, small-molecule microarray, 635 nm fluorescence, primary screen (AID 1088); conditions: higher = more signal;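 note: binding of Prmt1 protein to compounds spotted on small-molecule microarray slides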
[2] = growth effects on S. cerevisiae YJM789 – YJM789 clinical isolate, OD600, 24 h, basal, primary screen (AID 1089); conditions: higher = more signal, called active from +8 up or from −8 down;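 note: growth of clinical yeast isolate S. cerevisiae YJM 789 seeded 1000 cells per well; test concentration not given here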
[3] = S. pombe growth modifiers, basal conditions – strain 972, OD600, 24 h, no modulator, primary screen (AID 1090);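 note: basal condition with compound alone and no growth modifier present; test concentration not given here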; conditions: S. pombe 972 growth, higher = more signal, called active from +8 up or from −8 down
[4] = budding yeast growth modifiers under rapamycin – strain BY4716, OD600, 96 h, primary screen (AID 1091); note: test concentration not given here; conditions: S. cerevisiae BY4716 + rapamycin, higher = more signal, called active from +8 up or from −8 down
[5] = biological target: Torsin-1A-interacting protein 2 (Homo sapiens) (UniProt Q8NFQ8); experiment: small molecules binding lysate-expressed LULL1 – cell lysate, human LULL1 lysate, 635/667 nm fluorescence, primary screen (AID 1092); conditions: small-molecule microarray, hLULL1 lysate binding, 635 nm fluorescence; higher = more signal;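 note: probe is lysate of COS7 cells overexpressing human LULL1; score merges per-feature 667 nm fluorescence with signal-to-noise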
[6] = optical density change of DRC41 E. coli – strain DRC41, OD650, 24 h, E. coli filamentation project, primary screen (AID 1093);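 note: MC1000 strain lacking acrAB efflux and sulA so SOS filamentation is blocked; test concentration not given here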; conditions: E. coli DRC41 growth, higher = more signal, called active from +8 up or from −8 down
[7] = probe aLefty2 binding to arrayed compounds – biochemical, biotinylated probe, 635/667 nm fluorescence, primary screen (AID 1094); conditions: small-molecule microarray, higher = more signal;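 note: score merges spot fluorescence near 667 nm with spot signal-to-noise ratio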
[8] = test system: Noggin (protein binding on small-molecule microarray); experiment: small molecules binding Noggin protein – biochemical, 635/667 nm fluorescence, primary screen (AID 1095); conditions: 635 nm fluorescence, higher = more signal;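 note: score merges 667 nm feature fluorescence with signal to noise over triplicate slides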
[9] = biological target: Neurogenic locus notch homolog protein 3 (Homo sapiens) (UniProt Q9UM47); experiment: small molecules binding NOTCH3 protein – biochemical, 635/667 nm fluorescence, primary screen (AID 1096); conditions: small-molecule microarray, 635 nm fluorescence, higher = more signal
[10] = probe aEGFR binding to arrayed compounds – biochemical, biotinylated probe, 635/667 nm fluorescence, primary screen (AID 1097); conditions: small-molecule microarray, higher = more signal;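 note: probe is a biotinylated anti-EGFR antibody binding compounds printed on slides; score combines fluorescence near 667 nm and signal to noise of each spot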
[11] = test system: Plasmodium falciparum Sir2 (PF13_0152, Sir2A); experiment: Plasmodium falciparum Sir2A binding compounds – biochemical, small-molecule microarray, 635 nm fluorescence, primary screen (AID 1098); conditions: fluorescence 635 nm, higher = more signal;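 note: score merges spot fluorescence intensity with its signal-to-noise ratio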
[12] = probe aDKK1 binding to arrayed compounds – biochemical, biotinylated probe, 635/667 nm fluorescence, primary screen (AID 1099); conditions: small-molecule microarray, higher = more signal;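 note: score merges 667nm spot fluorescence with signal to noise across triplicate slides; reference of the scale not given here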
[13] = probe aCHRDL2 binding to arrayed compounds – biochemical, biotinylated probe, 635/667 nm fluorescence, primary screen (AID 1100); conditions: small-molecule microarray, higher = more signal
[14] = change in splice reporter luminescence, either direction, cell-based, HEK293, spliceosome inhibition project, primary screen (AID 1101); conditions: HEK293 splicing luciferase reporter, 24 h, higher = more signal, called active from +8 up or from −8 down;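 note: HEK293 cells carrying a splicing-competent luciferase reporter gene; test concentration not given here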
[15] = biological target: Fibroblast growth factor 10 (Homo sapiens) (UniProt O15520); experiment: compounds binding fibroblast growth factor 10 – biochemical, small-molecule microarray, 635 nm fluorescence, primary screen (AID 1102); conditions: FGF10 binding, fluorescence 635 nm, higher = more signal
[16] = test system: glycogen synthase kinase-3 (GSK3A per assay name; protocol says GSK3B); experiment: compounds binding glycogen synthase kinase-3 – biochemical, small-molecule microarray, 635 nm fluorescence, GSK3A, primary screen (AID 1103); conditions: fluorescence 635 nm, higher = more signal; note: the record names both GSK3A and GSK3B
[17] = biological target: Epidermal growth factor receptor (Homo sapiens) (UniProt P00533); experiment: compounds binding epidermal growth factor receptor – biochemical, small-molecule microarray, 635 nm fluorescence, primary screen (AID 1104); conditions: EGFR binding, higher = more signal;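 note: score merges 667 nm emission intensity with spot signal to noise over triplicate slides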
[18] = biological target: Follistatin-related protein 3 (Homo sapiens) (UniProt O95633); experiment: compounds binding follistatin-related protein 3 – biochemical, small-molecule microarray, 635 nm fluorescence, primary screen (AID 1105); conditions: FSTL3 binding, higher = more signal;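 note: score merges emission near 667 nm and signal to noise per printed spot across three slides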
[19] = biological target: Dickkopf-related protein 1 (Homo sapiens) (UniProt O94907); experiment: small molecules binding DKK1 protein – biochemical, small-molecule microarray, 635 nm fluorescence scan, primary screen (AID 1106); conditions: higher = more signal;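 note: score merges emission near 667 nm with signal to noise over three replicate slides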
[20] = test system: Inhibin beta A chain (activin A); experiment: small molecules binding activin A – biochemical, small-molecule microarray, 635 nm fluorescence scan, primary screen (AID 1107); conditions: INHBA, higher = more signal;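 note: mouse activin A protein probed at 4.33 µg/mL on printed slides; score merges bound-protein fluorescence near 667 nm with spot signal-to-noise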

Sequence of Torsin-1A-interacting protein 2 (Homo sapiens) (Q8NFQ8 whole entry, looked up): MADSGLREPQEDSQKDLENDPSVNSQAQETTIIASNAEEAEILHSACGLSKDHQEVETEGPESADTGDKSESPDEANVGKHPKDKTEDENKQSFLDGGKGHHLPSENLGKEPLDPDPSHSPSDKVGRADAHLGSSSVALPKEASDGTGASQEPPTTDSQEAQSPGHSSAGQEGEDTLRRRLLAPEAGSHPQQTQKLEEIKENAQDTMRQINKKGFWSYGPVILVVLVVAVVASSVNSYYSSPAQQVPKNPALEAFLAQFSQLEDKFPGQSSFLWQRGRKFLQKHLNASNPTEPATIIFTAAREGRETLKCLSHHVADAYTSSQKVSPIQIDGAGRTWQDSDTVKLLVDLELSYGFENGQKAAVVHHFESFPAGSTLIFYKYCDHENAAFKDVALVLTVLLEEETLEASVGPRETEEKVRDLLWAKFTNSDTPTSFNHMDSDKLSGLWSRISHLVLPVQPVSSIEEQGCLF
Sequence of Follistatin-related protein 3 (Homo sapiens) (O95633 whole entry, looked up): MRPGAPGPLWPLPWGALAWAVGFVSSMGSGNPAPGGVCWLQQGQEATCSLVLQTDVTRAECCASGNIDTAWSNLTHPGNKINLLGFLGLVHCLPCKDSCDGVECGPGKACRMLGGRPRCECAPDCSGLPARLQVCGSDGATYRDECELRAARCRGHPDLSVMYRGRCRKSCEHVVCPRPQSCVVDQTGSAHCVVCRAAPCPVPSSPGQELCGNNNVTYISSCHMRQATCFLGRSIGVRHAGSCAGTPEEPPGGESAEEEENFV
Sequence of Epidermal growth factor receptor (Homo sapiens) (P00533 whole entry, looked up): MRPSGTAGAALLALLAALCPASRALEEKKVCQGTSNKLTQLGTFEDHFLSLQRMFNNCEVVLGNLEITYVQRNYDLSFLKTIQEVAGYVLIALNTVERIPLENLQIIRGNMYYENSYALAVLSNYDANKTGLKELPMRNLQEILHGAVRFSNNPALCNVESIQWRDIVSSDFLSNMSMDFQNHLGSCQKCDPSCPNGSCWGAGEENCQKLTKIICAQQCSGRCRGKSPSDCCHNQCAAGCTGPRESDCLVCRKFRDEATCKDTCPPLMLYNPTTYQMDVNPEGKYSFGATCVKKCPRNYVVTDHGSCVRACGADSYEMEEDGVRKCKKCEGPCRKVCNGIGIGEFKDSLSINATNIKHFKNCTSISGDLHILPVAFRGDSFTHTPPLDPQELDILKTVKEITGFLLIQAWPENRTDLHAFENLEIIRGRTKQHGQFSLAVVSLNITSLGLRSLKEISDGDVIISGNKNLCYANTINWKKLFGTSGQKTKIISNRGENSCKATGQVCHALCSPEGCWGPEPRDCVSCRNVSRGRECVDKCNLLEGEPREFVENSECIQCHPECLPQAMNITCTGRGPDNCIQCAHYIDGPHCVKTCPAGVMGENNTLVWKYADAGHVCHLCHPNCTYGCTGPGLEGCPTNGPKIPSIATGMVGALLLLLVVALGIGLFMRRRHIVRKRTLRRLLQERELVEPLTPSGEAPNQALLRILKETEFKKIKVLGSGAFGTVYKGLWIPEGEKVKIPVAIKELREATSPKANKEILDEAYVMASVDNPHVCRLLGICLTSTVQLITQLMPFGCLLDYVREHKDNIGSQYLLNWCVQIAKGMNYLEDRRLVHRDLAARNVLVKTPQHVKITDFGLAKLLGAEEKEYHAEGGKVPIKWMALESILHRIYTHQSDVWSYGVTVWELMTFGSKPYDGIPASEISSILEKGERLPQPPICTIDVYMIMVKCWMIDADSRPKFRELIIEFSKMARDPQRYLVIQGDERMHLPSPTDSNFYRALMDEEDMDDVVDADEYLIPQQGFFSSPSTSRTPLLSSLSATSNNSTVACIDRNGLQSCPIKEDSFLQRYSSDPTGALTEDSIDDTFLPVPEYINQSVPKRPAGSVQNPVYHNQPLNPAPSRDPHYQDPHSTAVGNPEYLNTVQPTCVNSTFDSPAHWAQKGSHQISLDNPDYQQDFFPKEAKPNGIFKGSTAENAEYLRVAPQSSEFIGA
Sequence of Fibroblast growth factor 10 (Homo sapiens) (O15520 whole entry, looked up): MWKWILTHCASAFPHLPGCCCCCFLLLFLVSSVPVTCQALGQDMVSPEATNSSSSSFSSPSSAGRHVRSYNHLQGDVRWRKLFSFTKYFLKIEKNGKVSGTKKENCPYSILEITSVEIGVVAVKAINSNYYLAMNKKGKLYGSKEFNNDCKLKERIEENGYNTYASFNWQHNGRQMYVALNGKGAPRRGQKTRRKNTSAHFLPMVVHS
Sequence of Dickkopf-related protein 1 (Homo sapiens) (O94907 whole entry, looked up): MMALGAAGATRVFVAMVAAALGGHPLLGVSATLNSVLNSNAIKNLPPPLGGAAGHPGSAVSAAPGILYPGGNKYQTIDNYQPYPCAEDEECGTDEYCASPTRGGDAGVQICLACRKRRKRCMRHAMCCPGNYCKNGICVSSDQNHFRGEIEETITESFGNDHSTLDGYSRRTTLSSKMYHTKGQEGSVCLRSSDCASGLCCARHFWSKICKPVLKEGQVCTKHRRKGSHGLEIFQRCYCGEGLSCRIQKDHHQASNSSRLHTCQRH
Sequence of Neurogenic locus notch homolog protein 3 (Homo sapiens) (Q9UM47 whole entry, looked up): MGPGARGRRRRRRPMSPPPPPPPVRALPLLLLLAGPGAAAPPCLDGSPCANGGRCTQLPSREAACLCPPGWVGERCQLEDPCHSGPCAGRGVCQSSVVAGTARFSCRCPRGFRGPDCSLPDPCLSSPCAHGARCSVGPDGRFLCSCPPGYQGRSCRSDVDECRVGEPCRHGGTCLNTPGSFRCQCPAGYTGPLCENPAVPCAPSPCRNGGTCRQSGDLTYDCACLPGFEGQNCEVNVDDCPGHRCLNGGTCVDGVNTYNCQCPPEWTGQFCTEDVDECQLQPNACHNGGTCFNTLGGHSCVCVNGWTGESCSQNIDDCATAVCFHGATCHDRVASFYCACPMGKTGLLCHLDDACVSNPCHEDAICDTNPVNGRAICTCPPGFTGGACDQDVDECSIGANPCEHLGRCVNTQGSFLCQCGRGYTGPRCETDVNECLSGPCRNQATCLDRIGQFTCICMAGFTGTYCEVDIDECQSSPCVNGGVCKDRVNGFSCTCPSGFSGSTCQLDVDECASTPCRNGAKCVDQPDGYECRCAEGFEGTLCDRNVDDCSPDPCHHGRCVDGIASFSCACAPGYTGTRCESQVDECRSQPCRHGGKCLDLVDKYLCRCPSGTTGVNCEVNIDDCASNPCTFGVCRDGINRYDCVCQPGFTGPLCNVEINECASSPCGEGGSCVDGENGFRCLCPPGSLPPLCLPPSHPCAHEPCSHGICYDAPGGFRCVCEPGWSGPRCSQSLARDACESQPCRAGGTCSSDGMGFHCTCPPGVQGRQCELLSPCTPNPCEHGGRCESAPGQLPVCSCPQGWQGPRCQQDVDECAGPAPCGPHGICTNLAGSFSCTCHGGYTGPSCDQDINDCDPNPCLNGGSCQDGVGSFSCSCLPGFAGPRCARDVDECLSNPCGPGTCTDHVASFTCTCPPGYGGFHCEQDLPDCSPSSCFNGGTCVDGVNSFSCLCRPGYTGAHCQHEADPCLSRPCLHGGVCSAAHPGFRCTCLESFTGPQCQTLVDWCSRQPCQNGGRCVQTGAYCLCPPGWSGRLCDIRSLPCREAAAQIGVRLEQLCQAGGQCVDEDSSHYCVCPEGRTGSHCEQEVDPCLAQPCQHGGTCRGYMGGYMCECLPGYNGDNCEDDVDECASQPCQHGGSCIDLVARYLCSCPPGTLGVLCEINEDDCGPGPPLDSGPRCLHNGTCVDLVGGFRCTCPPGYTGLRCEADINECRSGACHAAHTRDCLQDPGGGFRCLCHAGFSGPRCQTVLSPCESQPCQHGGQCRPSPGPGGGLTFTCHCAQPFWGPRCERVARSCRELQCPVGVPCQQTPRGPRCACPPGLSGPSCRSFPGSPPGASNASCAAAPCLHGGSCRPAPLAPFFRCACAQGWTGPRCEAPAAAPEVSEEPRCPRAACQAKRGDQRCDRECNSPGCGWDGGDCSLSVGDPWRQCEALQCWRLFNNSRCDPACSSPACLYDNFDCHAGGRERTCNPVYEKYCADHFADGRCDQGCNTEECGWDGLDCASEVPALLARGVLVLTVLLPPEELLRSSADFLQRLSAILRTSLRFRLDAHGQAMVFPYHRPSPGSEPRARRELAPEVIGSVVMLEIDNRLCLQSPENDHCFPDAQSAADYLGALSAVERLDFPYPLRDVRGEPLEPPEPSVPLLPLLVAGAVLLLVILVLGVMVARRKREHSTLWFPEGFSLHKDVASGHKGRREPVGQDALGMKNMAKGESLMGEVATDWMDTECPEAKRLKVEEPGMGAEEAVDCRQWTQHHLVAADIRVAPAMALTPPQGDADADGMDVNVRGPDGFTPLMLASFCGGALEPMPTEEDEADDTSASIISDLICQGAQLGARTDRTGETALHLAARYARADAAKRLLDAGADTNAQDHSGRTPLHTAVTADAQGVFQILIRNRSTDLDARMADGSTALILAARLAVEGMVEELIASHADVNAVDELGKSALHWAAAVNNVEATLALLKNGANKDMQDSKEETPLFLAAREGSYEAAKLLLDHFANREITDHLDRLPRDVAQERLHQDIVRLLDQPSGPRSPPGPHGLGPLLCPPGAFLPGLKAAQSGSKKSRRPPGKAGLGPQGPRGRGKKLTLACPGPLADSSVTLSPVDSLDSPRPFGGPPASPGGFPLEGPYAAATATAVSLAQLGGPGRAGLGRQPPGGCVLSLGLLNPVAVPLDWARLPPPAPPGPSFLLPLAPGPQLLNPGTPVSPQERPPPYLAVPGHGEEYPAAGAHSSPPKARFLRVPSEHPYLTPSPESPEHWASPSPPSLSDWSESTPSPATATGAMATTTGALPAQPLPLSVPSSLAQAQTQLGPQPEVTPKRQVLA

| Compound | composite z-score [1] | z-score [2] | z-score [3] | z-score [4] | composite z-score [5] | z-score [6] | composite z-score [7] | composite z-score [8] | composite z-score [9] | composite z-score [10] | composite z-score [11] | composite z-score [12] | composite z-score [13] | z-score [14] | composite z-score [15] | composite z-score [16] | composite z-score [17] | composite z-score [18] | composite z-score [19] | composite z-score [20] |
| --- | --- | --- | --- | --- | --- | --- | --- | --- | --- | --- | --- | --- | --- | --- | --- | --- | --- | --- | --- | --- |
| CC(C)N1C(=O)C[C@@](C(=O)NCCN2CCOCC2)(c2ccc([N+](=O)[O-])cc2)[C@H]1c1ccc(CO)cc1 | 0.266 | -1.77 (inactive) | -0.274 (inactive) | -1.76 (inactive) | 3.61 | 0.214 (inactive) | -0.001 | 0.193 | -0.958 | -0.228 | 1.88 | -0.477 | 0.447 | -0.286 (inactive) | -0.945 | -0.175 | -1.12 | -0.854 | -1.03 | 0.16 |
| COc1ccc([Si](C)(C)[C@@H]2[C@@H](CC(=O)N3Cc4ccccc4C[C@H]3CO)O[C@]3(C(=O)N(Cc4cccc(N5CCOC5=O)c4)c4ccccc43)[C@H]2C)cc1 | 1.56 | -1.45 (inactive) | 0.837 (inactive) | 1.77 (inactive) | 1.15 | 0.742 (inactive) | -0.121 | 1.42 | 1.12 | -0.0972 | 1.21 | -0.503 | -0.562 | -0.589 (inactive) | 0.628 | 0.717 | 1.01 | 1.37 | 1.21 | 0.792 |
| O=C(NCCN1CCOCC1)[C@@H]1c2ccccc2C(=O)N(Cc2ccccc2C(F)(F)F)[C@H]1c1ccc(CO)cc1 | 1.56 | -0.451 (inactive) | -0.539 (inactive) | -0.705 (inactive) | 1.81 | 0.75 (inactive) | -0.525 | -0.982 | -0.842 | -0.403 | 0.99 | -0.745 | -0.31 | -0.422 (inactive) | -0.393 | 0.0726 | -1.11 | -0.708 | -1.28 | -0.735 |
| CCOC(=O)C[C@H]1[C@H](OC(=O)c2cc3ccccc3oc2=O)[C@@H](NC(=O)CC(C)C)c2cc(OCCCO)ccc2N1C(=O)Cc1ccc(OC)cc1 | 1.14 | -0.238 (inactive) | -0.462 (inactive) | 0.052 (inactive) | 1.3 | -0.479 (inactive) | -0.165 | 0.322 | 0.924 | -0.0973 | 0.621 | -0.283 | -0.309 | -0.339 (inactive) | 0.942 | 0.523 | 0.145 | 0.91 | 0.481 | -0.0372 |
| COCCOC(=O)N1C(=O)[C@@]2(c3ccccc31)[C@H](C(=O)N1CCN(c3ncccn3)CC1)[C@H]1C(=O)O[C@H](c3ccccc3)[C@H](c3ccccc3)N1[C@@H]2c1ccccc1OCCO | 1.49 | 1.13 (inactive) | 0.185 (inactive) | 7.39 (inactive) | 2.61 | 1.97 (inactive) | -0.0366 | 1.18 | 1.07 | -0.067 | 1.33 | -0.0994 | -0.41 | -1.05 (inactive) | 1.17 | 1.31 | 0.575 | 1.15 | 0.778 | 0.888 |
| CC(C)(C)OC(=O)CC[C@@]1(C(=O)NCCN2CCOCC2)N=C(c2ccc(OCCCO)cc2)O[C@@H]1c1ccccc1CN=[N+]=[N-] | 1.09 | -0.865 (inactive) | 0.258 (inactive) | -1.3 (inactive) | 2.96 | -1.07 (inactive) | -0.0152 | 0.167 | 0.461 | -0.0479 | 1.49 | 0.455 | 0.454 | -0.268 (inactive) | 0.08 | 0.139 | -0.088 | -0.205 | -0.45 | 0.67 |
| O=C(NCCN1CCOCC1)[C@@H]1c2ccccc2C(=O)N(Cc2ccc(OC(F)(F)F)cc2)[C@H]1c1ccc(CO)cc1 | 1.19 | -1.58 (inactive) | -0.748 (inactive) | -0.846 (inactive) | 3.09 | 0.0461 (inactive) | -0.0766 | 0.0807 | -0.0807 | -0.126 | -0.0284 | 0.0779 | 1.18 | 0.709 (inactive) | -0.738 | 0.0049 | -0.611 | 0.417 | -1.14 | -0.252 |
| CCOC(=O)C1=CC[C@@H](c2ccc(OC)cc2)N(S(=O)(=O)c2ccc(C)cc2)[C@H]1c1ccc(C)cc1 | 0.966 | 0.106 (inactive) | 0.529 (inactive) | 0.53 (inactive) | 2.84 | -0.747 (inactive) | 0.194 | 0.191 | 1.09 | 0.0656 | 0.71 | 0.528 | 0.836 | -0.0291 (inactive) | 0.642 | 1.07 | -0.0102 | 0.887 | -0.346 | 0.588 |
| [N-]=[N+]=Nc1ccccc1C[C@@]1(C(=O)NCC(O)CO)N=C(c2ccc(OCCCO)cc2)O[C@@H]1c1ccccc1 (stereo not given in full) | 0.376 | -0.558 (inactive) | -1.09 (inactive) | -1.31 (inactive) | 2.81 | 0.883 (inactive) | -0.0021 | -0.264 | -0.405 | -0.151 | 0.973 | 0.262 | 0.9 | -0.0949 (inactive) | -0.134 | 0.119 | -1.16 | -0.932 | -1.17 | 0.0121 |
